# Assay results as given in PubChem BioAssay (EPA / NIEHS).
# The source made the active and inactive calls. Rule for the calls: active = hit-call score of the fitted dose curve at least 0.9, where 1 is the maximum; inactive = score below 0.9.
# Experiment: ATG_ISRE_CIS: Attagene CIS-FACTORIAL HepG2 Assay for human Interferon Regulatory Factor 1 (IRF1) binding to an Interferon-Stimulated Response Element (ISRE) (AID 2282948)
# Details: HepG2 ISRE cis-reporter (Attagene), mRNA transcription readout; actives raise or lower the signal
# Procedure: ATG_CIS is a cell-based, multiplexed-readout assay that uses HepG2, a human liver cell line, with measurements taken at 24 hours after chemical dosing in a 24-well plate.ATG_ISRE_CIS is one of 52 assay component(s) measured or calculated from the ATG_CIS assay. It is designed to make measurements of mRNA induction, a form of inducible reporter, as detected with fluorescence intensity signals by Reverse transcription polymerase chain reaction (RT-PCR) and Capillary electrophoresis technology.Data from the assay component ATG_ISRE_CIS was analyzed into 1 assay endpoint. This assay endpoint, ATG_ISRE_CIS, was analyzed with bidirectional fitting relative to DMSO as the negative control and baseline of activity. Using a type of inducible reporter, measures of mRNA for gain or loss-of-signal activity can be used to understand the reporter gene at the transcription factor-level as they relate to the gene IRF1. Furthermore, this assay endpoint can be referred to as a primary readout, because this assay has produced multiple assay endpoints where this one serves a reporter gene function. To generalize the intended target to other relatable targets, this assay endpoint is annotated to the dna binding intended target family, where the subfamily is interferon regulatory factors.
# Human liver HepG2 cells are transiently transfected with multiple reporter transcription units (MRTUs) in 6-well plates using FuGene 6 reagent (Roche; 3 ml FuGene/1 mg DNA). The MRTU constructs are regulated by a cis-regulating element (promoter). […] A major difference between the CIS and TRANS system is that in CIS activities of endogenous TFs are measured, whereas the TRANS assay evaluates changes in activities of exogenous, chimeric NR-Gal4 proteins. […] At the end of 24 hour incubation, total RNA was isolated using TriZol reagent (Invitrogen). The isolated RNA is then reverse-transcribed using oligo(dT) primer and Mo-MLV reverse transcriptase (Invitrogen) with DNAse I (Ambion) treatment for 30 min. The one-tenth of the produced cDNA was amplified by PCR using Taq DNA polymerase (Invitrogen) and two reporter sequence-specific primers. The PCR products were fluorescently labeled by primer extension with 6-arboxyfluorescein (6-FAM) 5'-labeled reporter sequence-specific primer (2 min at 95 C, 20 s at 68 C and 10 min at 72 C) and these products were digested with 5U of HpaI (New England Biolabs) for 2h at 37 C. The fragments were purified using Qiaquick PCR columns (Qiagen), analyzed on an ABI 3130xL genetic analyzer (Applied Biosystems) with peak positions identified by using a set of X-rhodamine (ROX)-labeled MapMarker1000 molecular weight standards (BioVentures). The raw capillary electrophoresis data was processed using Attagraph software (Attagene).
SMILES,outcome,AC50
CC(=O)[C@@]1(O)CC[C@H]2[C@@H]3C[C@H](C)C4=CC(=O)C=C[C@]4(C)[C@@]3(F)[C@@H](O)C[C@@]21C,inactive,
C=C[Si](C)(C)O[Si](C)(C)C=C,inactive,
Nc1ccc(N=Nc2ccccc2)c(N)n1,inactive,
CCC(Cc1ccccc1)(C(=O)c1ccc(N2CCOCC2)cc1)N(C)C (stereo not given),,27.2 µM (active)
O=C1c2ccccc2C(=O)C1c1nc2ccccc2c(Br)c1O,inactive,
CC1(C)O[C@@H]2C[C@H]3[C@@H]4C[C@H](F)C5=CC(=O)CC[C@]5(C)[C@H]4[C@@H](O)C[C@]3(C)[C@]2(C(=O)CO)O1,inactive,
C[Si](C)O[Si](C)(C)O[Si](C)(C)O[Si](C)C,inactive,
O=Cc1ccc(CO)o1,inactive,
CC(CC=O)CCCC(C)(C)O (stereo not given),inactive,
N=c1ccn2c(n1)O[C@H]1[C@H](O)[C@@H](CO)O[C@H]12,inactive,
O=C(O)CC(C(=O)O)C(CC(=O)O)C(=O)O (stereo not given),inactive,
CCOC(=O)Cc1cccc2ccccc12,inactive,
COC(=O)c1cc(Cl)ccc1[N+](=O)[O-],inactive,
CCCCC/C=C\CCC=O,inactive,
CCCCCCCCCCOC(C)=O,inactive,
Nc1ncn([C@@H]2O[C@H](CO)[C@@H](O)[C@H]2O)c(=O)n1,,10.8 µM (active)
NNC(=O)c1cccc(C(=O)NN)c1,inactive,
CCCCCCCCCCCCCCCC[n+]1ccccc1,,9.02 µM (active)
CC(=O)Oc1ccc(C)cc1,inactive,
CC(=O)CC(N)=O,inactive,

SMILES,outcome,AC50
O=C(c1ccc(O)cc1)c1ccc(O)cc1O,inactive,
CCCCCCCCCCC=CC#N,inactive,
CC(C)(C)c1ccc(OC(=O)c2ccccc2O)cc1,inactive,
O=c1cc(-c2ccccc2)oc2ccccc12,,127 µM (active)
c1ccc(CNCc2ccccc2)cc1,inactive,
FC(F)=C(F)OC(F)(F)C(F)(F)C(F)(F)F,inactive,
Cc1cc(C)c(C)c(O)c1,inactive,
O=c1[nH]c(=O)c2[nH]c(=O)[nH]c2[nH]1,inactive,
c1ccc(CCCc2ccncc2)cc1,inactive,
C=CCOCC(O)CCl (stereo not given),inactive,
CCCCCCCCCCCCCCCC[N+](C)(C)CC,,9.27 µM (active)
CC(C)CCCCCOC(=O)CCS,inactive,
CCCc1ccc(OC)cc1,inactive,
C=CC(C)(C)C,inactive,
[Cl][Nd]([Cl])[Cl],inactive,
c1ccc(-c2ccccn2)nc1,inactive,
C=C(C)C(=O)OCCO,inactive,
COC(=O)C1=C(C)NC(C)=C(C(=O)OCC(C)C)C1c1ccccc1[N+](=O)[O-] (stereo not given),,11.1 µM (active)
CC(C)(C)C(=O)CCc1ccc(Cl)cc1,inactive,
Nc1ccc(Oc2ccc(N)c(N)c2)cc1,inactive,
